Measured values: PubChem BioAssay (NCATS)
Several values for one entry are separate records, joined by “and”; a condition that tells them apart may be missing. Identical values can stand only once. Records with an inconclusive call do not appear. Where a call stands in place of a potency, no number is given. Values without a mark were called inactive. Activity calls are given as the source filed them. Calls come from the whole dose curve; as a rule, active = well fitted curve in the direction sought with a large enough effect; inconclusive = small, poorly fitted or top-dose-only effect, or another doubt; inactive = no such curve, though single readings can be large; an effect the other way counts as inactive or inconclusive.

Assays:
[1] = system: KB-3-1; assay: Cytotoxic Profiling of Annotated Libraries Using Quantitative High-Throughput Screening (AID 1296008); details: Five cell lines viability, CellTiter-Glo ATP luminescence, 48-72 h; max response: hits give low values; note: nearly all actives have a fitted effect of over 60% in size
Summary of the method: (§1)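 Cells exposed to compounds for 48 or 72 hr at 37 degrees Celsius. Viability read as ATP-coupled luminescence with CellTiter-Glo after 10 min at room temperature.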

[2] = system: NIH3T3; assay: as above; details: Five cell lines viability, CellTiter-Glo ATP luminescence, 48-72 h; max response: hits give low values
Summary of the method: as §1

[3] = system: HACAT; assay: qHTS assay to identify novel small-molecules to repurpose for Merkel cell carcinoma treatment (AID 1296009); details: MCC and control cell lines, CellTiter-Glo viability, 72 h; at 44.8 µM (top of the series) unless noted; note: nearly all actives have a fitted effect of over 60% in size; note: potency is the fitted concentration of half-maximal effect
Summary of the method: (§2)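 Cells were incubated with compound for 72 hr at 37 degree celsius before CellTiter-Glo addition. Luminescence was normalized with no-cell wells as full cytotoxicity and DMSO as baseline.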

[4] = system: HEK293T; assay: as above; details: MCC and control cell lines, CellTiter-Glo viability, 72 h; at 44.8 µM (top of the series) unless noted
Summary of the method: as §2

[5] = system: MCC-13; assay: as above; details: MCC and control cell lines, CellTiter-Glo viability, 72 h; series mostly up to 46 µM
Summary of the method: as §2

[6] = system: MCC-26; assay: as above; details: MCC and control cell lines, CellTiter-Glo viability, 72 h; series mostly up to 46 µM
Summary of the method: as §2

[7] = system: MKL-1; assay: as above; details: MCC and control cell lines, CellTiter-Glo viability, 72 h; series mostly up to 46 µM
Summary of the method: as §2

[8] = system: MKL-2; assay: as above; details: MCC and control cell lines, CellTiter-Glo viability, 72 h; series mostly up to 46 µM
Summary of the method: as §2

[9] = system: UISO; assay: as above; details: MCC and control cell lines, CellTiter-Glo viability, 72 h; series mostly up to 46 µM
Summary of the method: as §2

[10] = system: WaGa; assay: as above; details: MCC and control cell lines, CellTiter-Glo viability, 72 h; series mostly up to 46 µM
Summary of the method: as §2

[11] = system: C33A; assay: Primary qHTS to identify gynecologic anti-cancer compounds using libraries of approved drugs and bioactive compounds (AID 1345084); details: Gynecologic cancer cell panel viability, ATPlite luminescence, 48 h; series mostly up to 57.5 µM; note: nearly all actives have a fitted effect of over 55% in size; note: potency is the fitted concentration of half-maximal effect
Summary of the method: (§3)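 Measured: luminescence after ATPlite addition (15 min, RT). Exposure: 48 h, 37 C, 5% CO2.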

[12] = system: CASKI; assay: as above; details: Gynecologic cancer cell panel viability, ATPlite luminescence, 48 h; series mostly up to 57.5 µM
Summary of the method: as §3

[13] = system: Es-2; assay: as above; details: Gynecologic cancer cell panel viability, ATPlite luminescence, 48 h; series mostly up to 57.5 µM
Summary of the method: as §3

[14] = system: HeLa; assay: as above; details: Gynecologic cancer cell panel viability, ATPlite luminescence, 48 h; series mostly up to 57.5 µM
Summary of the method: as §3

[15] = system: Hek293T; assay: as above; details: Gynecologic cancer cell panel viability, ATPlite luminescence, 48 h, control line for the selectivity index; series mostly up to 57.5 µM
Summary of the method: as §3

[16] = system: JEG-3; assay: as above; details: Gynecologic cancer cell panel viability, ATPlite luminescence, 48 h; series mostly up to 57.5 µM
Summary of the method: as §3

[17] = system: OV90; assay: as above; details: Gynecologic cancer cell panel viability, ATPlite luminescence, 48 h; series mostly up to 57.5 µM
Summary of the method: as §3

[18] = system: CAOV3; assay: as above; details: Gynecologic cancer cell panel viability, ATPlite luminescence, 48 h; series mostly up to 57.5 µM
Summary of the method: as §3

[19] = system: NIH3T3; assay: qHTS assay to identify novel small-molecules to repurpose for Merkel cell carcinoma treatment (AID 1296009); details: MCC and control cell lines, CellTiter-Glo viability, 72 h; at 44.8 µM (top of the series) unless noted; note: nearly all actives have a fitted effect of over 60% in size; note: potency is the fitted concentration of half-maximal effect
Summary of the method: as §2

SMILES | max response [1] | max response [2] | outcome [3] | outcome [4] | outcome [5] | Potency [6] | Potency [7] | Potency [8] | Potency [9] | Potency [10] | Potency [11] | outcome [12] | Potency [13] | Potency [14] | outcome [15] | outcome [16] | Potency [17] | outcome [18] | outcome [2] | outcome [19]
COc1ccc2c(c1)C13CCCC[C@@H]1C(C2)N(C)CC3 (stereo partly drawn) | 18.3% |  |  |  |  |  |  |  |  |  |  |  |  |  |  |  |  |  |  | 
COc1cc(OC)c(OC)cc1C=O | -7.6% and -8.54% | 2.47% and 4.91% | inactive | inactive [at 92 µM] | inactive | inactive | inactive | inactive | inactive | inactive | inactive | inactive | inactive | inactive | inactive | inactive | inactive |  |  | 
CC(Cc1ccccc1)NCCn1cnc2c1c(=O)n(C)c(=O)n2C (stereo not drawn) | 0.853% | -0.181% | inactive [at 92 µM] |  | inactive | inactive | inactive | inactive | inactive | inactive | inactive | inactive | inactive | inactive | inactive | inactive | inactive | inactive |  | 
CC(=O)NC1CCSC1=O (stereo not drawn) | -11.7% and -14.3% | 2.68% |  | inactive | inactive | inactive | inactive |  | inactive | inactive | inactive | inactive | inactive | inactive | inactive | inactive | inactive |  |  | 
O=C1CN=C(c2ccccc2)c2cc([N+](=O)[O-])ccc2N1 | 3.93% | -0.271% | inactive |  | inactive | inactive | inactive | inactive | inactive | inactive | inactive | inactive | inactive | inactive | inactive | inactive | inactive | inactive |  | 
CN1C(=O)NC(=O)C(C)(C2=CCCCC2)C1=O (stereo not drawn) | -0.631% and -0.133% |  |  | inactive | inactive |  | inactive | inactive | inactive | inactive | inactive | inactive | inactive | inactive | inactive | inactive | inactive | inactive | inactive | inactive
O=C1c2ccccc2C(=O)C1C(=O)C(c1ccccc1)c1ccccc1 | -7.07% | -11% | inactive | inactive | inactive | inactive |  |  | inactive | 23.7 µM (active) | inactive | inactive | inactive | inactive | inactive | inactive | inactive |  |  | 
NCCc1ccc(O)cc1 | -7.48% |  |  | inactive | inactive |  | inactive |  | inactive |  | inactive | inactive | inactive | inactive | inactive | inactive | inactive |  | inactive | inactive
CNCC(=O)c1ccc(O)c(O)c1 | -7.67% | -2.19% | inactive |  | inactive | inactive | inactive | inactive | inactive | inactive | inactive | inactive | inactive | inactive | inactive | inactive | inactive | inactive |  | 
CN1CCC(O)(c2ccc(F)cc2)C(C(=O)c2ccc(F)cc2)C1 (stereo not drawn) | 8.12% | 2.95% | inactive |  | inactive | inactive | inactive |  | inactive | inactive | inactive | inactive | inactive | inactive | inactive | inactive | inactive |  |  | 
C[C@]12CCC(=O)C=C1CC[C@@H]1[C@@H]2CC[C@@]2(C)[C@H]1CC[C@]2(C)O | -6.95% and 1.16% | -3.69% | inactive |  | inactive | inactive | inactive |  |  |  | inactive | inactive | inactive | 22.4 µM (active) | inactive | inactive | inactive | inactive |  | 
Nc1ccc([As](=O)(O)O)cc1 | -4.72% |  |  |  | inactive | inactive | inactive | inactive | inactive | inactive | inactive | inactive | inactive | inactive | inactive | inactive | inactive | inactive | inactive | inactive
O=c1[nH]oc2c1CCNC2 | -7.07% | -9.67% | inactive |  | inactive | inactive | inactive | inactive | inactive | inactive | inactive | inactive | inactive | inactive | inactive | inactive | inactive | inactive |  | 
C=C(C)[C@H]1CN[C@H](C(=O)O)[C@H]1CC(=O)O | 4.34% |  | inactive |  | inactive |  | inactive | inactive | inactive | inactive | inactive | inactive | inactive | inactive | inactive | inactive | inactive |  | inactive | inactive
O=C(CCCN1CCC2(CC1)C(=O)NCN2c1ccccc1)c1ccc(F)cc1 | -7.2% |  | inactive |  | inactive |  | inactive | inactive | inactive | inactive | inactive | inactive | inactive | inactive | inactive | inactive |  | inactive | inactive | inactive
O=P1(N(CCCl)CCCl)NCCCO1 (stereo not drawn) | 2.64% and 7.08% | -16.8% and -12.6% | inactive |  | inactive | inactive | inactive | inactive | inactive | inactive | inactive | inactive | inactive | inactive | inactive | inactive | inactive |  |  | 
COC(=O)C(Cl)C(=O)OC | -12.1% | -7.3% |  | inactive | inactive | inactive | inactive | inactive | inactive | inactive | inactive | inactive | inactive | inactive | inactive | inactive | inactive |  |  | 
NC1=NC(=O)C(c2ccccc2)O1 (stereo not drawn) | 4.09% | 3.43% | inactive |  | inactive |  | inactive | inactive | inactive | inactive | inactive | inactive | inactive | inactive | inactive | inactive | inactive |  |  | 
CC(C)c1cccc(C(C)C)c1O | 9.44% | 0.687% | inactive | inactive | inactive |  | inactive | inactive | inactive | inactive | inactive | inactive | inactive | inactive | inactive | inactive | inactive |  |  | 
Nc1ccccc1C(=O)O | -19.2% | 3.28% | inactive |  | inactive |  | inactive | inactive | inactive | inactive | inactive | inactive | inactive | inactive | inactive | inactive | inactive | inactive |  | 
c1ccc(CN2CCNCC2)cc1 | -8.52% | -5.38% | inactive [at 155 µM] |  | inactive |  | inactive | inactive | inactive | inactive | inactive | inactive | inactive | inactive | inactive | inactive | inactive | inactive |  | 
Nc1ccccc1 | -12% | -0.773% | inactive | inactive | inactive |  | inactive | inactive | inactive | inactive | inactive | inactive | inactive | inactive | inactive | inactive | inactive | inactive |  | 
CCN(CCO)CCn1c(Cc2ccccc2)nc2c1c(=O)n(C)c(=O)n2C | -17.3% | -7.24% | inactive |  | inactive | inactive | inactive | inactive | inactive | inactive | inactive | inactive | inactive | inactive | inactive | inactive |  | inactive |  | 
COc1cccc(C(=O)CCN[C@@H](C)[C@H](O)c2ccccc2)c1 | 25.7% | -18.8% | inactive |  | inactive |  |  | 15 µM (active) |  |  | inactive | inactive | inactive | inactive | inactive | inactive |  | inactive |  | 
CN1CC[C@]23c4c5ccc(O)c4O[C@H]2[C@@H](O)C=C[C@H]3[C@H]1C5 | -4.72% | -4.09% | inactive [at 92 µM] |  | inactive |  |  |  |  |  | inactive | inactive | inactive | inactive | inactive | inactive | inactive | inactive |  | 
CCC(C)(C)c1ccc(O)cc1 | 14.4% | 3.56% |  | inactive | inactive | inactive | inactive | inactive | inactive | inactive | inactive | inactive | inactive | inactive | inactive | inactive | inactive | inactive |  | 
O=C1c2ccccc2C(=O)c2ccccc21 | -11.4% | -2.39% | inactive [at 17.4 µM] | inactive [at 17.4 µM] | inactive | inactive | inactive | inactive | inactive | inactive | inactive | inactive | inactive | inactive | inactive | inactive | inactive |  |  | 
CCN[C@@H](C)Cc1cccc(C(F)(F)F)c1 | -9.47% | 2.4% | inactive |  | inactive | inactive | inactive | inactive | inactive | inactive | inactive | inactive | inactive | inactive | inactive | inactive | inactive | inactive |  | 
CCN[C@H](C)Cc1cccc(C(F)(F)F)c1 | -19.7% | -0.0448% | inactive [at 92 µM] |  | inactive |  | inactive | inactive | inactive | inactive | inactive | inactive | inactive | inactive | inactive | inactive | inactive |  |  | 
